Data as given in PubChem BioAssay (NCATS).
Records with an inconclusive call do not appear. Calls of active or inactive are those of the source. Calls come from the whole dose curve; as a rule, active = well fitted curve in the direction sought with a large enough effect; inconclusive = small, poorly fitted or top-dose-only effect, or another doubt; inactive = no such curve, though single readings can be large; an effect the other way counts as inactive or inconclusive.

Columns and labels:
[1] = qHTS of pediatric cancer cell lines to identify multiple opportunities for drug repurposing: Primary screen for MG 63 (6-TG R) cells (AID 1347105); note: nearly all actives have a fitted effect of over 50% in size; note: potency is the fitted concentration of half-maximal effect
Outline: (§1)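 Cells plated at 500-1,000/well in growth medium, compounds added after 5 h. MIPE tested at 11 points (from 0.78 nM), NPC at 8 points (from 0.59 nM). CellTiter-Glo luminescence after 48 h; concentration-response curves from primary screen.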

[2] = qHTS of pediatric cancer cell lines to identify multiple opportunities for drug repurposing: Primary screen for control Hh wild type fibroblast cells (AID 1347106);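 note: series mostly up to about 46 µM; a drop in luminescence marks cytotoxicity and a rise apparent proliferation; nearly all actives have a fitted effect of over 55% in size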
Outline: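 Viability after 48 h compound treatment at 37C, 500-1,000 cells/well, read as ATP luminescence with CellTiter-Glo. Primary screens used 11-point (MIPE, 0.78 nM-46 µM) or 8-point (NPC, 0.59 nM-46 µM) final concentrations; follow-up screens used 11-point dilutions.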

[3] = qHTS of pediatric cancer cell lines to identify multiple opportunities for drug repurposing: Primary screen for Rh30 cells (AID 1347107); note: series mostly up to about 46 µM; nearly all actives have a fitted effect of over 75% in size
Outline: (§2)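 Cells (500-1,000/well) rested 5 h, then received compounds for 48 h; metabolically active cells were measured by CellTiter-Glo luminescence. Final concentrations spanned up to 46 µM (MIPE, 11-point) or 0.59 nM-46 µM (NPC, 8-point) in primary screens, 11-point in follow-ups.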

[4] = qHTS of pediatric cancer cell lines to identify multiple opportunities for drug repurposing: Primary screen for Rh41 cells (AID 1347108); note: nearly all actives have a fitted effect of over 70% in size; note: potency is the fitted concentration of half-maximal effect
Outline: as §1

[5] = qHTS of pediatric cancer cell lines to identify multiple opportunities for drug repurposing: Confirmatory screen for NB1643 cells (AID 1347109); note: nearly all actives have a fitted effect of over 45% in size
Outline: as §2

[6] = qHTS of pediatric cancer cell lines to identify multiple opportunities for drug repurposing: Confirmatory screen for A673 cells (AID 1347110);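 note: potency is the fitted concentration of half-maximal effect; cells exposed to compound for 48 h before the viability read; nearly all actives have a fitted effect of over 65% in size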
Outline: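 Cells plated at 500-1,000/well were treated five hours later with multi-point dilutions up to 46 µM final. After two days, CellTiter-Glo was added and luminescence read.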

[7] = qHTS of pediatric cancer cell lines to identify multiple opportunities for drug repurposing: Confirmatory screen for SK-N-MC cells (AID 1347111);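 note: cells exposed to compound for 48 h before the readout; nearly all actives have a fitted effect of over 70% in size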; note: potency is the fitted concentration of half-maximal effect
Outline: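 Seed 500-1,000 cells/well; rest 5 h at 37 degrees C. Pin-transfer compounds, 11-point titration. Incubate 48 h. Add CellTiter-Glo, 15 min RT, read luminescence.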

[8] = qHTS of pediatric cancer cell lines to identify multiple opportunities for drug repurposing: Confirmatory screen for BT-12 cells (AID 1347112); note: nearly all actives have a fitted effect of over 55% in size
Outline: as §2

[9] = qHTS of pediatric cancer cell lines to identify multiple opportunities for drug repurposing: Confirmatory screen for SJ-GBM2 cells (AID 1347116); note: nearly all actives have a fitted effect of over 60% in size; note: potency is the fitted concentration of half-maximal effect
Outline: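 Viability measured as metabolically active cells via CellTiter-Glo luminescence following 48 hours of compound exposure, 11-point dilutions in confirmatory testing. 500-1,000 cells/well plated 5 hours before dosing; controls were DMSO and 2.3 µM bortezomib.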

[10] = qHTS of pediatric cancer cell lines to identify multiple opportunities for drug repurposing: Confirmatory screen for BT-37 cells (AID 1347117); note: nearly all actives have a fitted effect of over 55% in size
Outline: as §2

[11] = qHTS of pediatric cancer cell lines to identify multiple opportunities for drug repurposing: Confirmatory screen for control Hh wild type fibroblast cells (AID 1347121); note: nearly all actives have a fitted effect of over 70% in size
Outline: as §2

[12] = qHTS of pediatric cancer cell lines to identify multiple opportunities for drug repurposing: Primary screen for RD cells (AID 1347104); note: nearly all actives have a fitted effect of over 55% in size
Outline: as §1

[13] = qHTS of pediatric cancer cell lines to identify multiple opportunities for drug repurposing: Primary screen for OHS-50 cells (AID 1347103); note: potency is the fitted concentration of half-maximal effect; nearly all actives have a fitted effect of over 40% in size
Outline: as §2

[14] = qHTS of pediatric cancer cell lines to identify multiple opportunities for drug repurposing: Confirmatory screen for NB-EBc1 cells (AID 1347115);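 note: cells exposed to compound for 48 h before the viability read; nearly all actives have a fitted effect of over 45% in size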; note: potency is the fitted concentration of half-maximal effect
Outline: as §2

[15] = qHTS of pediatric cancer cell lines to identify multiple opportunities for drug repurposing: Confirmatory screen for TC32 cells (AID 1347118);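 note: cells exposed to compound for 48 h before the read; nearly all actives have a fitted effect of over 65% in size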; note: potency is the fitted concentration of half-maximal effect
Outline: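 qHTS, TC32, 48 h drug treatment, CellTiter-Glo luminescence as a proxy for metabolically active cells; primary top concentration 46 µM (MIPE 11-pt, NPC 8-pt); confirmatory 11-pt.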

[16] = qHTS of pediatric cancer cell lines to identify multiple opportunities for drug repurposing: Confirmatory screen for Rh41 cells (AID 1347123);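 note: potency is the fitted concentration of half-maximal effect; 48 h compound exposure; nearly all actives have a fitted effect of over 60% in size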
Outline: as §2

[17] = qHTS of pediatric cancer cell lines to identify multiple opportunities for drug repurposing: Confirmatory screen for LAN-5 cells (AID 1347113); note: nearly all actives have a fitted effect of over 65% in size
Outline: as §2

[18] = qHTS of pediatric cancer cell lines to identify multiple opportunities for drug repurposing: Confirmatory screen for MG 63 (6-TG R) cells (AID 1347119)
Outline: as §2

Measured: Potency

OC[C@H](Cc1ccccc1)Nc1nc(Oc2ccc3c(c2)CCC3)nc2c1ncn2Cc1ccc(-c2ccccc2)cc1
active: [6] 4.65 µM | [7] 2.33 µM
inactive: [1] | [2] | [3] | [4] | [5] | [8] | [9] | [10] | [11]

CCOc1cc(C=C2C(=O)N(c3ccccc3)N=C2C)cc(Cl)c1OCC(=O)OC
inactive: [12] | [2]

COc1ccc(COc2cc3oc(=O)c4cc(C(C)O)ccc4c3cc2OC)cc1 (configuration not stated)
active: [1] 18.7 µM | [4] 18.7 µM

Cn1cc(-c2ccc3nnc(C(F)(F)c4ccc5ncccc5c4)n3n2)cn1
inactive: [12] | [2]

Nc1ncnc2nc(-c3ccc(N4CCOCC4)nc3)cc(-c3cccc(Br)c3)c12
inactive: [1] | [2]

O=C1CCCC2=C1C(c1[nH]ncc1Cl)N=C(Nc1nc3ccccc3o1)N2 (configuration not stated)
inactive: [1] | [2]

O=C(Nc1nc2ccccc2n1CCN1CCOCC1)c1cccc([N+](=O)[O-])c1
active: [13] 9.68 µM | [4] 18.7 µM
inactive: [2]

COc1cccc2cc(-c3nc(C4CCC(C(=O)O)CC4)n4ncnc(N)c34)[nH]c12 (configuration not stated)
inactive: [5] | [7] | [14] | [10] | [15] | [11]
active: [13] 0.109 µM | [16] 2.08 µM

CN(C)c1ccc(C2Nc3ccc4ccccc4c3C3=C2C(=O)CC(C)(C)C3)cc1Br (configuration not stated)
active: [7] 19.1 µM | [14] 42.7 µM | [9] 8.27 µM | [15] 15.1 µM | [18] 7.59 µM
inactive: [2] | [3] | [8] | [17] | [11]
